# Screening results deposited in PubChem BioAssay by National Center for Advancing Translational Sciences (NCATS).
# Most compounds without a hit are left out; they make up all but 11% or so of the library.
# Tau fluor cs – counter-screen for tau fibril formation inhibitors. AID 1463. Potency, µM (highest dose often 57.7 µM), inactives show at the highest dose activity change, negative = decrease. actives 0.93% (n = 280,000). tau K18 P301L Alexa594 fluorescence, heparin fibrillization; note: potency is the fitted concentration of half-maximal effect; nearly all actives have a fitted effect of over 55% in size
#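 Human K18 P301L tau (15 uM unlabeled plus 0.24 uM Alexa 594-labeled, final) in 100 mM sodium acetate pH 7 was mixed with compound and 20 uM heparin and incubated 6 hr at 37 C.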
# Tau ThT inhib – inhibitors of human tau fibril formation, thioflavin T binding | Potency, µM (doses to about 57.4 µM), for the others: at the top dose activity, negative = inhibition, most hits filed as inhibitors | AID 1460 | actives 2.1% (n = 270,000) | recombinant tau K18 P301L (four-repeat tau fragment), heparin-induced fibrillization, ThT fluorescence; note: potency is the fitted concentration of half-maximal effect; nearly all actives have a fitted effect of over 55% in size
# Target sequence (P10636 561-689 P618L limits assumed): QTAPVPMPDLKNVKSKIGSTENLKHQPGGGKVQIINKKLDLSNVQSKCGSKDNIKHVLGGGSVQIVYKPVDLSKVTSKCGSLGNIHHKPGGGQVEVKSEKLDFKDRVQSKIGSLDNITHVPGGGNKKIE
#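 Heparin-induced fibrillization of the P301L-mutant K18 repeat-domain fragment of human tau was followed by ThT binding in quantitative high-throughput format.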
# Sfp PPTase inh – inhibitors of Bacillus subtilis Sfp phosphopantetheinyl transferase. Q9F4F7. Biochemical Sfp PPTase activity, qHTS. Potency, µM, without a hit: largest response in the series, negative = inhibition, usual class: inhibitors. actives 3.5% (n = 310,000);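 note: the enzyme is Sfp with the accession as filed and its product quenches rhodamine fluorescence; potency is the fitted concentration of half-maximal effect; 0% = enzyme reaction without inhibitor and -100% = no enzyme wells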
#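 Fluorescence-quenching assay with 15 nM Sfp, 5 uM rhodamine-CoA and 12.5 uM BHQ-2-labelled ybbR peptide in pH 7.6 Hepes/MgCl2 buffer. Enzyme was pre-incubated with compound for 15 min at room temperature. Rate was taken from the 30-min fluorescence change (525/598 nm).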
# G9a block – G9a (human) methyltransferase inhibition | Potency, µM (top dose mostly 102 µM), for the others: at the highest dose activity, negative = inhibition, hits mostly inhibitors | actives 8.8% (n = 350,000) | G9a H3K9 monomethylation, AlphaScreen, 2 h; note: potency is the fitted concentration of half-maximal effect; nearly all actives have a fitted effect of over 75% in size
# Target sequence (Q96KQ7 913-1193 limits assumed): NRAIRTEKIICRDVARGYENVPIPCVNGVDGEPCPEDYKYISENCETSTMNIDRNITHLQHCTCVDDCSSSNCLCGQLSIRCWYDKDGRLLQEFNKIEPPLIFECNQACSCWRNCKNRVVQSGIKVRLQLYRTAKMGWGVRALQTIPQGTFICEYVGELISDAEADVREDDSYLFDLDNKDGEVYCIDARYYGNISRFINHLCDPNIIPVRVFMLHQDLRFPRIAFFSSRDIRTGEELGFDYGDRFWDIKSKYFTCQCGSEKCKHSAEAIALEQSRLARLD
#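 AlphaScreen read-out: biotin-H3K9 peptide (500 nM) methylation by 20 nM enzyme with 20 uM SAM, 2 h at room temperature after 15 min compound preincubation; anti-monomethyl H3K9 antibody plus donor/acceptor beads, 10 min dark.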
# FBPA coupling cs – coupling enzyme interference in Giardia aldolase counter-screen; activity change, negative = inhibition, % at 58.2 µM, hits read low; actives 0.67% (n = 290,000); coupling enzyme system counterscreen, AmpLite Red fluorescence; in the data active = activity change below about -30%
#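 Counterscreen lacking aldolase: glyceraldehyde-3-phosphate coupling-enzyme reagent preincubated 10 min at RT with compound (at 57.5 uM final), then substrate/coupling system with AmpLite Red added; fluorescence read at 525/598 nm after 20 min RT.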
# Tau fibril FP – inhibitors of human tau fibril formation; P10636; K18 P301L tau heparin fibrillization, Alexa594 FP, 6 h; Potency, µM (titrated, usually from 57.7 µM), inactives show at the highest dose activity, negative = inhibition, usual class: inhibitors; actives 0.39% (n = 280,000); AID 1468; note: potency is the fitted concentration of half-maximal effect; nearly all actives have a fitted effect of over 55% in size
#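 Compound effects on tau fibrillization are measured by Alexa 594 fluorescence polarization (ex 555, em 632 nm). K18 P301L tau is used at 15 uM with 0.24 uM labeled tracer, and 20 uM heparin induces aggregation over 6 hr at 37 C.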
# * marks the source's active call; other numbers are inactive results; ? = inconclusive; · = no result given; [ ] = dose if it differs, or a comment. Unless noted, calls come from the whole dose curve; as a rule, active = well fitted curve in the direction sought with a large enough effect; inconclusive = small, poorly fitted or top-dose-only effect, or another doubt; inactive = no such curve, though single readings can be large; an effect the other way counts as inactive or inconclusive. Unless noted, % is set by controls: 0 for no effect and ±100 for the full control effect.
SMILES,Tau fluor cs,Tau ThT inhib,Sfp PPTase inh,G9a block,FBPA coupling cs,Tau fibril FP
COc1ccccc1N1CC(C(=O)Nc2nnc(SCc3cccnc3)s2)CC1=O (stereo unspecified),·,·,-16.0%,·,2.2,·
O=S(=O)(c1ccccc1)N1CCC2(CCN(c3ccncc3)CC2)CC1,·,·,17.9%,-3.6%[12.7 µM],-1.6,·
Cn1nc(C(F)(F)F)cc1-c1ccc(S(N)(=O)=O)s1,-8.1%,-4.7%,1.2%,·,-1.8,2.0%
CCOC(=O)Cn1c(=O)n(CC2CCCO2)c2nc(-c3cccc(C)c3)nc(C(N)=O)c21 (stereo unspecified),-19.8%,-4.8%,·,-0.4%[59 µM],·,-3.6%
O=C(/C=C/c1ccco1)Nc1ccccc1N1CCCC1,-4.2%,-3.1%,?,44.7µM*,-2.3,-4.0%
CCc1nnc2n1N(C(C)=O)C(c1ccc(C(C)(C)C)cc1)=C(C(C)=O)S2,-10.4%,?,·,2.0%[59 µM],·,-5.4%
COCCCNC(=O)CN(c1ccc(OC)cc1)S(=O)(=O)c1ccc(NC(C)=O)cc1,-4.2%,-2.8%,8.2%,35.2%[12.7 µM],8.5,-2.6%
CC(=O)N/N=C(\C)CC(=O)Nc1ccc2c(c1)OCCO2,-2.7%,-8.8%,1.2%,44.7µM*,2.8,9.6%
O=C(CSc1ccc2nnc(-c3ccc(F)cc3)n2n1)N1CCCc2ccccc21,-3.2%,-11.9%,-29.0%,4.3%,5.9,2.7%
CC(=O)OCCNc1cc(SC(C)C)c2nonc2c1[N+](=O)[O-],-29.4%,?,2.9%,-2.7%,-5.2,0.9%
O=C(CSc1n[nH]c(=O)[nH]c1=O)Nc1ccc2c(c1)C(=O)c1ccccc1C2=O,12.6µM*[quencher],10µM*,-17.5%,·,12.9,14.6%
O=C(Oc1ccc(C(=S)N2CCOCC2)cc1)c1ccc(Br)cc1,-4.9%,-6.1%,0.7%,-5.7%[59 µM],-1.1,-6.4%
O=C(Nc1ccc(NC(=O)c2ccc(Cl)cc2Cl)cc1)c1ccc2c(c1)OCO2,·,·,-1.6%,3.3%,-1.0,·
Cc1ccc(C)n1-c1ccc(C(=O)NN=C2CCCC2)cc1,-4.5%,-8.2%,18.0%,16.5%,-1.2,-2.9%
COCCN1CCn2c(nc3cc(NC(C)=O)ccc32)C1,·,·,8.6%,35.5µM*,-1.4,·
CCCc1ccc(S(=O)(=O)N2CCN(C(C)C(=O)NC3CCCC3)CC2)cc1 (stereo unspecified),·,·,·,-18.3%,·,·
O=S(=O)(c1ccccc1)N1CCC[C@@]2(CCN(C(c3ccccc3)c3ccccc3)C2)C1,·,·,20.3%,1.0%[12.7 µM],1.2,·
Cc1cccc(Cn2cc(C(=O)Nc3ccc(F)c(C(F)(F)F)c3)ccc2=O)c1,?,19.9%,·,7.4%[59 µM],·,25.1µM*
COc1ccc(C2NC(=O)N(C)C3=C2C(=O)N(c2cccc(Cl)c2)C3)cc1 (stereo unspecified),-23.9%,-3.4%,·,-5.2%[59 µM],·,-1.0%
O=C(Cc1ccccc1)N/N=C/c1cccc([N+](=O)[O-])c1,-11.9%,-10.4%,14.0%,4.3%,-5.6,0.3%
CC(C)N(C(=S)Nc1cccnc1)c1ccccc1,2.3%,-3.5%,-26.6%,11.1%[59 µM],-0.3,8.1%
CNC(=O)/C(C#N)=C/c1c(N(Cc2ccccc2)Cc2ccccc2)nc2c(C)cccn2c1=O,-19.2%,?,?,79.4µM*,-2.4,4.3%
CCOC(=O)/C=C/C(=O)Nc1ccccc1-c1ccccc1NC(=O)/C=C/C(=O)OCC,-10.6%,20µM*,6.4%,-8.2%[59 µM],0.7,?
COC(=O)c1ccc(-n2cc(-c3ccc(OC)cc3)[nH]c2=S)cc1,-21.3%,?,-23.3%,1.12µM*,-3.0,4.7%
C=CCc1cccc(CNc2nc3ccccc3n2CC)c1O,17.8µM*[quencher],-17.5%,-15.8%,·,6.2,14.0%
